From PubChem
Smad3 FoxH1 inh – Smad3 (human) transcription factor binding inhibition. 0.29% of 88,000 active. inhibition, % at 25 µM. P84022. TR-FRET Smad3/Dy647-FoxH1 peptide binding, europium anti-His. AID 630;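 active = compounds that reduce the energy-transfer binding signal between the protein and its labelled peptide by more than half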;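 note: 0% = Smad3 plus labelled peptide maximal FRET and 100% = peptide-only background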
Target sequence (P84022 whole entry, looked up): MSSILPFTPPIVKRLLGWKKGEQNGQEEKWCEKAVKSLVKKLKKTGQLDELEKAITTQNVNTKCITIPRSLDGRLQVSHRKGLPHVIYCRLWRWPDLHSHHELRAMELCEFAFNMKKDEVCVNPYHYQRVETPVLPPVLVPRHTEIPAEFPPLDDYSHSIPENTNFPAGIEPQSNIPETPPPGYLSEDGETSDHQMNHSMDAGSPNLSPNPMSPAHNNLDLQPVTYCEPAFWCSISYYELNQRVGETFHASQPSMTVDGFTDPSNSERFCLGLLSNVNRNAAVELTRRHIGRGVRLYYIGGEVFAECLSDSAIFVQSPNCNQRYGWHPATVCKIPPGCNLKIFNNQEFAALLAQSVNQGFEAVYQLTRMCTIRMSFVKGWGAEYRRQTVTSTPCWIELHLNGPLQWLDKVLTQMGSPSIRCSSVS
Cav3 T inh – blocks human Cav3.2 T-type calcium channel. O95180. Cav3.2-expressing cells, Fluo-4 calcium fluorescence FDSS; active compounds read low. B-score at 10 µM. 4% of 100,000 active. AID 449739;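 active = single-dose well whose peak fluorescence ratio is a statistical outlier from its plate by either plate-standardised score or position-corrected B-score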
PostGolgi yeast – growth inhibition of a yeast mutant, post-Golgi transport screen. post-Golgi transport phenotypic cell assay. inhibition, % at 10 µM. 0.9% of 98,000 active. AID 739;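 note: yeast cells grown in 1536-well plates; yeast grown about 18 h at 30C before absorbance read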
PostGolgi ctrl – inhibits growth of the yeast control strain; efflux-deficient yeast background strain, growth absorbance A615, 16 h; inhibition, % at 10 µM; 5% of 98,000 active
hDAT+cocaine – human DAT dopamine uptake with cocaine, either direction; LLC-PK1 hDAT cells, [14C]-dopamine uptake with cocaine IC80; actives deviate in either direction; B-score at 10 µM; 1.3% of 110,000 active; AID 449768;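 active = Z score or B-score, a plate-position-corrected score, falls beyond the plate's 99.7% confidence bounds, in either direction; inactive = both scores lie inside the 99.7% bounds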;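 note: scored against the spread of the other compound wells on the same plate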
TNAP act DEA – activators of human TNAP at intermediate phosphate acceptor. P05186. purified TNAP, CDP-star luminescence, 100 mM DEA, 30 min; active compounds read high; scale: 0 levamisole-inhibited, 1 vehicle-only enzyme. activation factor at 20 µM. 64,000 tested, under 10 active. AID 813;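 active = activation factor of at least 2 at 20 µM, relative to controls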
* marks the source's active call; other numbers are inactive results; / = not tested or not shown. Hits are enriched below; roughly 8.7% of the tested compounds scored in any of these assays. Cut-off read from the data, not from the text of the source, unless noted: active = inhibition above about 30%; inactive = the rest.

SMILES	Smad3 FoxH1 inh	Cav3 T inh	PostGolgi yeast	PostGolgi ctrl	hDAT+cocaine	TNAP act DEA
COC(=O)c1[nH]c2cc(C)ccc2c1NC(=O)CN1CCN(c2ccccc2OC)CC1	/	-1.4	5	6	1.6	0.9
CC(Sc1nc2ccccc2n1C)C(=O)NC(c1ccccc1)c1ccccc1 (configuration not stated)	-3	-9.3*	/	/	-0.23	/
Cc1c(C(=O)Nc2ccc(Cl)cc2)c2ccccn2c1C(=O)c1ccc([N+](=O)[O-])cc1	/	-7.1*	3	8	0.34	/
Cc1ccc(S(=O)(=O)NC(C)CCc2ccccc2)cc1 (configuration not stated)	/	-4.1*	-11	28	2	/
Cc1csc2ncc(C(=O)Nc3ccon3)c(=O)n12	-7	-1.1	2	41*	1	1
Cc1ccc(C(C)C)c(OCCNC(=O)c2cncc(Br)c2)c1	/	-4.9*	3	15	0.049	/
CC1(C)CC(=O)C2=C(C1)N(Cc1cccnc1)C(=O)C2(NC(=O)c1ccc(F)cc1)C(F)(F)F (configuration not stated)	-4	1.8	-3	4	-0.1	/
Clc1ccc(Sc2cc(Cl)c(-c3ccccc3)nn2)cc1	/	-3	-12	59*	-0.58	/
O=C(NCCC1=CCCCC1)C1CCN(C(=O)Nc2ccccc2)CC1	1	1.4	-7	-5	-0.15	0.9
Cc1ccccc1CSCCNC(=O)CN(c1ccc2c(c1)OCO2)S(C)(=O)=O	-8	-4.3*	-5	5	-0.81	0.9
Cc1noc(N)c1C(=O)Nc1ccc(C(C)(C)C)cc1	1	0.32	-2	10	-0.16	/
CSc1ccccc1NC(=O)CN(c1cc(C)cc(C)c1)S(C)(=O)=O	1	-2.5	10	4	1.1	1
C=CCn1c(-c2ccoc2)n[nH]c1=S	9	/	0	1	0.1	0.9
CC(=O)n1cc([C@H]2C=C(C(=O)N3CCN(Cc4ccccc4)CC3)O[C@@H](OCCCCO)C2)c2ccccc21	/	-0.92	/	/	2.9*	/
COc1ccc(NC(C)=O)cc1NC(=O)CN1CCN(S(=O)(=O)c2ccc(C(C)C)cc2)CC1	-12	/	-1	-1	0.65	1
CSc1cccc(NC(=O)Nc2ccccc2)c1	3	-2.3	-4	48*	0.19	1.2
O=C(NCc1ccc(F)cc1)C(Cc1ccccc1)NS(=O)(=O)c1cccs1 (configuration not stated)	18	-0.91	9	3	-0.71	/
O=C(CSCc1c(Cl)cccc1Cl)Nc1ccc2c(c1)OCO2	6	-1.9	-2	16	2	/
COc1cc(OC)cc(C(=O)N2c3ccc(F)cc3CCC2C)c1 (configuration not stated)	-7	-4.6*	17	32*	1.8	0.9
COc1cc2c(cc1OC)C(c1ccccc1)N(C(=O)c1ccco1)CC2 (configuration not stated)	1	-1.6	0	28	-0.52	1
COC(=O)CCC(=O)OC1(C)C(=O)C=C2C=C(C3CC3)N(c3ccc(CO)cc3)C=C2C1=O (configuration not stated)	/	0.5	/	/	-0.6	/
Cc1c(C(=O)NCc2cccnc2)oc2ccc(S(=O)(=O)N3CCCCC3)cc12	-2	0.28	0	0	0.3	0.9
Cn1nc(-c2ccc(Cl)cc2)c2cc(C(=O)N3CCOCC3)sc21	-3	1.8	10	10	2	0.9
Cc1cc(C)c2c(-n3cccc3)c(C(=O)NNS(=O)(=O)c3ccc(Cl)cc3)sc2n1	/	-5.1*	2	28	2.6	/
COC(=O)c1ccccc1NC(=O)c1cc2nc(C3CC3)cc(C(F)(F)F)n2n1	/	0.25	19	7	0.068	/
CC1CCN(c2cc(N3CCOCC3)c(F)cc2[N+](=O)[O-])CC1	/	-1.1	0	23	-2	/
COC(=O)Nc1ccc(S(=O)(=O)N2c3ccccc3CCC2C)cc1 (configuration not stated)	-4	-7.2*	-2	34*	-0.086	0.9
COc1cccc(Nc2nc3ccccc3n3nnnc23)c1	4	-1.2	0	30	0.015	/
Cc1ccccc1Cc1c(C)nc2nc(SCC(=O)NCc3ccco3)nn2c1C	/	0.5	-1	10	-7.9*	1.1
COc1ccc(Nc2nccc(OC)c2C#N)cc1	/	0.12	-14	11	0.28	/
